Growth data for 40 compounds are collected here from PubChem BioAssay (NCI).

The panel holds about 83,000 compounds, 20% with a hit somewhere; the sample as a whole holds those more often.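 Activity criterion: percent growth below 10, measured after cells in 96-well plates were exposed to a single compound concentration for 48 hours.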 Unmarked numbers belong to inactive results. Active and inactive are the calls of the source.

This experiment concerns ACHN renal. Kind of experiment: NCI-60 one-dose screen, 48 h (100 = growth as untreated, 0 = no growth, -100 = all killed). Particulars: 10 µM unless noted. As for the experimental part: Growth inhibition of the ACHN human tumor cell line is measured as a screen for anti-cancer activity. Cells are grown in 96 well plates and exposed to the test compound for 48 hours. Compounds are tested at a single concentration, which is 10^-5 M for most compounds. The reported endpoint is percent growth (GI% or GIPRCNT), where numbers from 0 - 100% represent growth inhibition, and numbers from -100% - 0 represent cell death. For example, a value of 40 represents 60% growth inhibition. A value of 0 means no net growth occurred over the course of the experiment. A value of -40 indicates 40% of cells at the beginning of the experiment died by the end of the experiment. A value of -100 means all cells are dead at the end of the experiment.
NCI-60 Human Tumor Cell Lines Screen was performed using the standard one-dose NCI protocol, which is described in more detail at https://dtp.cancer.gov/discovery_development/nci-60/default.htm.
Compounds with GIPRCNT values below 10 were considered active. Activity score was based on GIPRCNT using the following formula: […]
Score is 0 for GIPRCNT values of 100 or above, 50 for GIPRCNT values of 0, and 100 for GIPRCNT values of -100.
Consider `COc1ccc(/C=C/C=C\C(=O)c2ccc(-n3ccnc3)cc2)cc1`, for which the growth is 94.4%. On to `CCn1cc(-c2ccnc(NCCNS(=O)(=O)c3ccc(Br)cc3)c2)c(-c2cccc(OC)c2)n1`, for which the growth was 82.6%. For the compound `CCOc1cc(NC(=O)c2ccccc2)c(OCC)cc1N`, the growth was 118%. Turning to `C[C@]12CCc3c(ccc4cc(O)ccc34)[C@@H]1CC[C@H]2O`, the growth is 103%. The value for `C=C(C)[C@@H]1CC[C@]2(C(N)=O)CC[C@]3(C)[C@H](CC[C@@H]4[C@@]5(C)CC[C@H](O)C(C)(C)[C@@H]5CC[C@]43C)[C@@H]12` was -80.3% [100 µM] (active); that for `COC(=O)C(=Cc1ccccc1[N+](=O)[O-])C(=O)OC` was 48.7%; that for `COc1ccc2c(c1)C(C)Cc1c(ncnc1-n1cnc3ccccc31)N2C` (stereo not given) was 50.1%. On to `C=C(CC(=O)OC)C(C)=O`, for which the growth is 109%.

For `C/C=C/C1OC23CCCCC2C(C#N)(C(=N)O3)C1(C#N)C#N` (stereo not given), the growth was 94.1%. On to `COc1ccc2c3ccnc(C(F)(F)F)c3n(CCCCN)c2c1`, for which the growth is 26.8%. With `N#Cc1c(N2CCOCC2)nc(=S)[nH]c1-c1ccco1`, the growth was 64.2%. As to `CCCCCCCCCN(CCCCCCCCC)C(C)C(=O)c1ccc2cc(Br)c3ccccc3c2c1` (stereo not given), the growth is 85.9%. Turning to `CCCCCCNC(=O)Nc1ncnc2c1ncn2-c1ccccc1`, the growth was 90.7%. Consider `CC1Cc2c(Cl)ncnc2N(C)c2ccc(O)cc21` (stereo not given), for which the growth is 84.9%. The value for `CCCCNC(=O)NS(=O)(=O)Cc1ccccc1` was 106%; that for `CCOC(=O)c1c[nH]c2cc(OCC3CC3)c(OCC3CC3)cc2c1=O` was 105%. Turning to `CCOC(=O)c1nn(C2CCCCO2)c2ccc(NC(=O)CN3CCCC3)cc12` (stereo not given), the growth is 101%. For `O=C1CC(c2ccccc2)Cc2nc3ccc(Br)cc3cc21` (stereo not given), the growth was 34.3%. For `CCOC(=O)COc1c(C)cc(SSc2cc(C)c(OCC(=O)OCC)c(C)c2)cc1C`, the growth is 107%. Consider `O=C(Nc1ccccc1)Nc1ccc(C(=O)/C=C/c2ccc(N3CCCC3)cc2)cc1`, for which the growth is 83.6%.

In the case of `C[n+]1c2ccccc2nc2c(N)cc(N)cc21`, the growth is 96.7%. Turning to `COc1ccc(-c2c(C)nn3c(NCCN4CCOCC4)cc(C)nc23)cc1OC`, the growth is 106%. In the case of `C=CCCCCCCCCC(=O)OC(C)C`, the growth is 107%. For the compound `COC(=O)[C@H](CC(C)C)NC(=O)NC(=O)NC(=O)CI`, the growth is 37%. Under `C#CCOc1ccc(C2=NN(CC3CC3)C3N=C(Cl)c4ncn(CC5CC5)c4N23)cc1OCC#C` (stereo not given) stands 62%; under `COc1cc(-c2nc(SCCC(C)C)nc(Nc3ccc(S(N)(=O)=O)cc3)c2C#N)cc(OC)c1OC`, 29.5%; under `C=C(C)[C@@H]1CC[C@]2(C(=O)NCCCCCCN(CCCN)CCCN)CC[C@]3(C)[C@H](CC[C@@H]4[C@@]5(C)CC[C@H](OCCCN)C(C)(C)[C@@H]5CC[C@]43C)[C@@H]12`, 75.6% [100 µM]. The value for `COc1cc(NCc2ccccc2O)c2ncccc2c1` was 97.2%. Consider `CCN(CC)c1ccc2cc(C(Nc3ccc(Cl)cc3)c3nnnn3C(C)(C)C)c(=O)oc2c1` (stereo not given), for which the growth is 92.4%. `C[C@]12CCc3nc(Nc4ccccc4)sc3C1=CC[C@@H]1[C@@H]2CC[C@]2(C)/C(=N/NC(N)=S)CC[C@@H]12`: the growth was 31.6%. In the case of `Cc1nc(-c2ccccc2)sc1CC#N`, the growth was 102%. The value for `O=S(=O)(c1ccc(N/N=C\c2ccccc2Cl)cc1)c1ccc(N/N=C/c2ccccc2Cl)cc1` was 82.7%; that for `CC[C@]12C=CCN3CC[C@@]4(c5ccc(OC)cc5N(C)[C@H]4[C@@](O)(C(=O)OC)[C@@H]1OC(=O)CCC(=O)O[C@H]1CC[C@H]4[C@@H]5CCC6=CC(=O)CC[C@@H]6[C@H]5CC[C@]14C)[C@@H]32` was -0.641% [100 µM] (active).

Take `CSc1cccc([N+](=O)[O-])c1`: the growth is 102%.

For `CC(C)C1=NOC(=O)C1=Cc1cn(-c2ccccc2)nc1-c1ccccc1`, the growth is 84.5%. With `Nc1nc(Nc2ccccc2)c2ncn(Cc3ccc4c(c3)OCO4)c2n1`, the growth was 56.7%.

Regarding `COc1cc(OC)c(/C=C/C(=O)c2c(N)cc(OC)cc2OC)c(OC)c1`, the growth is 36.6%.

Regarding `COc1cc(C)cc2oc3oc(=N)c(C(=O)c4ccccc4)cc3c(=O)c12`, the growth was 95.5%. In the case of `C[n+]1cccc(NC(=O)c2ccc3ccc4ccc(C(=O)Nc5ccc[n+](C)c5)nc4c3n2)c1`, the growth was 41.8%.

On to `CCCCC(CCCCCC(CCCC)C1NC(C)Cc2cc(OC)c(OC)cc21)C1NC(C)Cc2cc(OC)c(OC)cc21` (stereo not given), for which the growth is -100% (active).
